Screening data from PubChem.
Rows were chosen to be rich in hits. Some 7.7% of all compounds tested hit in one or more screens of this group.
Shh pathway inh: blocks Sonic Hedgehog signaling. Shh-LIGHT2 Gli-luciferase reporter, 30 h. inhibition, % (concentration not given with the values). 2.1% of 22,000 active. AID 2313;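 active = mean inhibition across valid replicates above about 65%, limit read from the data; inconclusive = mean under the limit, yet half or more replicates past it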;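 note: pathway switched on by Shh-conditioned medium diluted 1 in 25 in low serum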
NOMO-1 viab: STK33 inhibitor candidate reducing NOMO-1 cell viability | inhibition, % (concentration not given with the values) | NOMO-1 AML viability, CellTiter-Glo luminescence, 72 h | 7.5% of 37,000 active | AID 2330; in the data active = inhibition above about 80%; inconclusive = no clear call, values can overlap the other calls
PD-1 reversal: reversal of PD-1 mediated T-cell inhibition; 29,000 tested, under 10 active; activation, % (no concentration beside the values); primary human CD4 T cells, PD-L1 beads, CellTiter-Glo 96 h; AID 2316; call rule not given here;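 note: 0% = median vehicle wells and 100% = positive control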
The depositor's hits bear a star; i = inactive; ? = inconclusive; nt = not tested or not shown.

SMILES	Shh pathway inh	NOMO-1 viab	PD-1 reversal
C[C@@H]1CN([C@H](C)CO)C(=O)Cc2cc(NC(=O)Cc3ccccc3)ccc2O[C@H]1CN(C)Cc1ccc2c(c1)OCO2	-9	7	0
COc1ccccc1NC(=O)Cn1cnc2scc(-c3cccc([N+](=O)[O-])c3)c2c1=O	nt	30	-5
Cc1ccc(C(=O)O)cc1S(=O)(=O)N(C)CCO	nt	-5	2
C[C@@H]1CN([C@@H](C)CO)C(=O)c2cccc(NC(=O)Nc3ccc(F)cc3)c2O[C@@H]1CN(C)C(=O)Nc1cccc2ccccc12	?	96*	-4
C[C@H]1CN([C@@H](C)CO)C(=O)c2cc(NC(=O)Nc3ccc(C(F)(F)F)cc3)ccc2O[C@H]1CN(C)Cc1ccc(-c2ccccc2)cc1	11	117*	-6
Cc1ccc([N+](=O)[O-])cc1S(=O)(=O)NCCOc1ccccc1Cl	nt	-9	0
CC(C)NC(=O)Nc1ccc2c(c1)CC(=O)N([C@@H](C)CO)C[C@H](C)[C@@H](CN(C)Cc1ccc(Cl)c(Cl)c1)O2	31	-2	0
C[C@@H]1CN([C@@H](C)CO)C(=O)c2cc(NC(=O)Nc3ccc(F)cc3)ccc2O[C@@H]1CN(C)Cc1ccc(C(F)(F)F)cc1	nt	105*	-1
Cc1ccc(S(=O)(=O)N(C)C[C@H]2Oc3c(NC(=O)Nc4ccc(C(F)(F)F)cc4)cccc3C(=O)N([C@H](C)CO)C[C@H]2C)cc1	-19	85*	-7
Cc1cccc(OCC(=O)Nc2ccc(Cl)c(-c3nc4ccccc4o3)c2)c1	nt	77	0
Cc1noc(C)c1NC(=O)Nc1cccc2c1O[C@H](CN(C)Cc1ccccc1)[C@@H](C)CN([C@H](C)CO)C2=O	-22	38	0
C[C@@H]1CN([C@H](C)CO)C(=O)c2cc(NC(=O)Nc3ccc(C(F)(F)F)cc3)ccc2O[C@@H]1CN(C)Cc1ccc(Cl)c(Cl)c1	15	114*	-2
O=C(CSc1nnc(-c2cccc(Cl)c2)n1-c1ccccc1)Nc1ccc(F)c(F)c1	nt	-19	1
Cc1ccc(O)c(NC(=O)c2nc3ncccn3n2)c1	nt	5	2
C[C@H]1CN([C@@H](C)CO)C(=O)c2cc(NC(=O)Nc3ccc(C(F)(F)F)cc3)ccc2O[C@@H]1CN(C)Cc1ccccc1	nt	94*	-2
CC(=O)OC1C(C)OC(OC2C(CO)OC(OC(=O)[C@]34CCC(C)(C)CC3C3=CCC5[C@@]6(C)CC[C@H](OC7OC(CO)C(OC8OC(CO)C(OC9OCC(O)C(O)C9O)C(O)C8O)C(O)C7O)[C@@](C)(CO)C6CC[C@@]5(C)[C@]3(C)CC4)C(OC3OC(C)C(O)C(O)C3O)C2O)C(O)C1O (some centres not stated)	4	nt	nt
Cc1ccc(S(=O)(=O)NC(C)C(=O)Nc2ccc(C)c(Cl)c2)cc1 (configuration not stated)	nt	21	nt
O=C(Nc1cc(C(F)(F)F)cc(C(F)(F)F)c1)C(=S)NCCNc1cccc2ccccc12	23	65	1
Cn1c(SCC(=O)Nc2ccc(Cl)c(Cl)c2)nnc1-c1ccc(Cl)c(Cl)c1	nt	106*	nt
C[C@H]1CN([C@@H](C)CO)C(=O)c2cccc(NC(=O)c3nc4ccccc4s3)c2O[C@H]1CN(C)Cc1ccc(Cl)c(Cl)c1	-25	96*	-1
Cc1ccc(S(=O)(=O)N(C)C[C@H]2Oc3c(NC(=O)c4ccc(-c5nccs5)cc4)cccc3C(=O)N([C@@H](C)CO)C[C@H]2C)cc1	1	6	-1
O=[N+]([O-])c1ccc(OCCCSc2ncccn2)cc1	nt	9	nt
Cc1nnc(SCC(=O)Nc2ccc(Br)c(C)c2C)s1	nt	24	2
Cc1ccc(NC(=O)CSc2n[nH]c(CC(C)C)n2)cc1	nt	8	2
CCOC(=O)c1c(NC(C)=O)sc2c1CCCCC2	-27	43	1
SMILES	Shh pathway inh	NOMO-1 viab	PD-1 reversal
C[C@@H]1CN([C@H](C)CO)C(=O)c2cc(NC(=O)Cc3ccccc3)ccc2O[C@@H]1CN(C)Cc1ccc(C(=O)Nc2ccccc2N)cc1	nt	105*	-3
C[C@@H]1CN([C@H](C)CO)C(=O)Cc2cc(NC(=O)Nc3ccc(C(F)(F)F)cc3)ccc2O[C@H]1CN(C)C(=O)NC1CCCCC1	-10	14	nt
C[C@H](CO)N1C[C@H](C)[C@H](CN(C)S(=O)(=O)c2ccc(Cl)cc2)Oc2c(NC(=O)c3ccncc3)cccc2C1=O	111*	34	0
C[C@@H]1CN([C@@H](C)CO)C(=O)Cc2cc(NC(=O)Cc3ccccc3)ccc2O[C@@H]1CN(C)Cc1ccccc1	-10	44	1
Cc1ccc(S(=O)(=O)N(C)CC(=O)Nc2ncc(C(F)(F)F)cc2Cl)cc1	nt	11	1
CC(C)(O)CCC(=O)C(C)(O)C1C(O)CC2(C)C3CC=C4C(CC(OC5OC(CO)C(O)C(O)C5O)C(O)C4(C)C)C3(C)CCC12C (configuration not stated)	-19	nt	nt
Cc1cccc(NC(=O)C2Sc3nnc(-c4ccccc4)n3NC2c2ccccc2)c1 (configuration not stated)	19	48	0
C[C@H]1CN([C@@H](C)CO)C(=O)Cc2cc(NC(=O)Nc3ccccc3)ccc2O[C@H]1CN(C)Cc1ccc(Oc2ccccc2)cc1	-11	54	2
CSc1cccc(NC(=O)c2cc3c(ccc4ccccc43)o2)c1	-102	20	1
CCOc1ccc(-c2nc3ccc(-c4nc5ccc(N6CCN(C)CC6)cc5[nH]4)cc3[nH]2)cc1	i	116*	nt
COc1ccc(NC(=O)Nc2ccc3c(c2)CC(=O)N([C@H](C)CO)C[C@H](C)[C@H](CN(C)Cc2ccc(C(F)(F)F)cc2)O3)cc1	-47	61	1
COc1ccc(C(C)C)cc1S(=O)(=O)n1cnc2ccccc21	nt	123*	-3
COc1ccc2c(c1)CCC1C2CCC2(C)C(=O)CCC12 (configuration not stated)	16	24	-1
CC(C)NC(=O)N(C)C[C@H]1Oc2ccc(NC(=O)Nc3ccc(C(F)(F)F)cc3)cc2CC(=O)N([C@H](C)CO)C[C@H]1C	21	?	1
Cc1ccc(NC(=O)CN(c2c(C)cccc2C)S(C)(=O)=O)cc1C	nt	-8	0
O=C(Nc1scc(-c2ccccc2)c1C(=O)NCc1ccco1)c1ccccc1	nt	18	0
COc1ccc(OC)c(-n2c(CNC3CCN(Cc4ccccc4)CC3)nc3ccccc3c2=O)c1	nt	90*	nt
C=C1C(=O)O[C@H]2[C@H]1[C@@H](OC(=O)/C(C)=C\C)C[C@]1(C)O[C@@H]1[C@H]1O[C@H]1C(=C)[C@H]2O	31	121*	-25
Cc1ccc(S(=O)(=O)N(C)C[C@H]2Oc3ccc(NC(=O)Nc4ccc(C(F)(F)F)cc4)cc3C(=O)N([C@H](C)CO)C[C@H]2C)cc1	23	92*	-2
COc1ccc(S(=O)(=O)Nc2cccc3c2O[C@H](CN(C)C(=O)Nc2ccc(F)cc2)[C@@H](C)CN([C@H](C)CO)C3=O)cc1	nt	12	-2
C[C@H]1CN([C@@H](C)CO)C(=O)c2cc(NS(=O)(=O)c3ccc(F)cc3)ccc2O[C@@H]1CN(C)Cc1ccc(C(=O)Nc2ccccc2N)cc1	nt	7	0
O=C(COc1ccc(Cl)cc1Cl)Nc1ncccn1	nt	9	nt
C[C@H](CO)N1C[C@H](C)[C@H](CN(C)Cc2ccc(Cl)c(Cl)c2)Oc2ccc(NC(=O)CCCCCC(=O)Nc3ccccc3N)cc2C1=O	nt	133*	-1
O=C(CCCSc1nc(-c2ccco2)cc(C(F)(F)F)n1)NC1CCCC1	19	47	0
Cc1ccc(-c2nc3ccccc3o2)cc1NC(=O)CN1C(=O)c2ccccc2C1=O	nt	-13	3
